The structures appear in SMILES notation. Where “and” joins values, the source holds several entries; their conditions need not be identical. Identical values can stand only once. Where a structure was tested more than once in an assay, its records may differ in their call. Calls of active or inactive are those of the source. Unless noted, calls follow the shape of the dose curve; as a rule, active = well fitted curve in the direction sought with a large enough effect in the repeat runs; inconclusive = weak or mixed curves; inactive = no such curve, though single readings can be large; an effect the other way counts as inactive or inconclusive.

The results in this text go back to PubChem BioAssay (Tox21).

Experiment [1] in a line: qHTS assay to identify small molecule antagonists of the thyroid receptor (TR) signaling pathway - cell viability counter screen (AID 743064). Also: nearly all actives have a fitted effect of over 50% in size. Also: potency is read from the fitted curve at half-maximal effect. The method, boiled down: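 Compounds were tested on GH3.TRE-Luc cells in the presence of T3 at 1 nM final. Following 23.5 h at 37 °C, cell viability was quantified by CellTiter-Fluor.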
(In qHTS, concentration-response curves come from the screen itself.)

The nature of experiment [2]: qHTS assay to identify small molecule antagonists of the thyroid receptor (TR) signaling pathway (AID 743065). Also: nearly all actives have a fitted effect of over 55% in size. Also: potency is read from the fitted curve at half-maximal effect. In short, it runs like this:
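GH3.TRE-Luc rat pituitary cells carrying two TR response elements driving luciferase were plated for 4 h, given compound plus 1 nM T3 (final), and incubated 23.5 h at 37 C. ONE-Glo luminescence measured reporter inhibition; CellTiter-Fluor fluorescence tracked cytotoxicity.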

Experiment [3] concerns thyroid hormone receptor (rat, GH3 cells). In words: qHTS assay to identify small molecule agonists of the thyroid receptor (TR) signaling pathway (AID 743066; calls by dose curve; also: potency is read from the fitted curve at half-maximal effect).
Experiment [4] concerns the target Estrogen receptor (Homo sapiens) (UniProt P03372). In words: qHTS assay to identify small molecule antagonists of the estrogen receptor alpha (ER-alpha) signaling pathway (AID 743069; active = well fitted curve in the direction sought with a large enough effect in the signal ratio in the repeat runs, not every such curve was filed as active; inconclusive = weak or mixed curves, or effect the other way; inactive = no such curve, though single readings can be large or run the other way; the % refers to the signal ratio; also: potency is read from the fitted curve at half-maximal effect). In short, it runs like this:
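Screening used a UAS-driven beta-lactamase reporter integrated into HEK293 cells expressing ER-alpha, stimulated with 17beta-estradiol alongside test compounds over 18 hr at 37C; signal came from LiveBLAzer B/G FRET fluorescence.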

Experiment [5] can be described thus: qHTS assay to identify small molecule antagonists of the estrogen receptor alpha (ER-alpha) signaling pathway - cell viability counter screen (AID 743074; calls by dose curve; also: nearly all actives have a fitted effect of over 45% in size; also: potency is read from the fitted curve at half-maximal effect).
The target of experiment [6] is Estrogen receptor (Homo sapiens) (UniProt P03372). As to the kind of experiment: qHTS assay to identify small molecule agonists of the estrogen receptor alpha (ER-alpha) signaling pathway (AID 743075; calls by dose curve).
Sequence of Estrogen receptor (Homo sapiens) (P03372 whole entry, looked up): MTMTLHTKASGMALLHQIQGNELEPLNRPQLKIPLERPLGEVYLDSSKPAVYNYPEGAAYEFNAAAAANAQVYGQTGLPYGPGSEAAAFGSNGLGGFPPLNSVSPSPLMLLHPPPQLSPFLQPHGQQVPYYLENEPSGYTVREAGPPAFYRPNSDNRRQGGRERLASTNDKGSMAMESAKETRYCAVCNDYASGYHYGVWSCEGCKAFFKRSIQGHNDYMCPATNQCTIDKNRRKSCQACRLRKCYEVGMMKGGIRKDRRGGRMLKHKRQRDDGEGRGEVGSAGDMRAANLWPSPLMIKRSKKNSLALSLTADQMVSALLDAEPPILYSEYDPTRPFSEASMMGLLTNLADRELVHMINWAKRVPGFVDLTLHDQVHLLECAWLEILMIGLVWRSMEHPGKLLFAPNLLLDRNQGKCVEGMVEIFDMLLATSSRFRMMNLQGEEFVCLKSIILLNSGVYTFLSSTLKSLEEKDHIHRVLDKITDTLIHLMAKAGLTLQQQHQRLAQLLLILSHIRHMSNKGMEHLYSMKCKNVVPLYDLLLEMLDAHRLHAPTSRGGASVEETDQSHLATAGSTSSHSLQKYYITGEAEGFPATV
A short description of experiment [7]: qHTS assay to identify small molecule antagonists of the estrogen receptor alpha (ER-alpha) signaling pathway using the BG1 cell line (AID 743080; calls by dose curve;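 also: BG1 cells stimulated with 17beta-estradiol alongside compound; nearly all actives have a fitted effect of over 25% in size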; also: potency is read from the fitted curve at half-maximal effect). The method, boiled down:
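After 5 days in phenol-red-free 10% charcoal-stripped FBS medium, BG1-Luc-4E2 cells were seeded, left 24 h at 37 C, co-treated with compounds and 17beta-estradiol for 21.5 h, then assayed for viability and luciferase.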

The nature of experiment [8]: qHTS assay to identify small molecule antagonists of the estrogen receptor alpha (ER-alpha) signaling pathway using the BG1 cell line - cell viability counter screen (AID 743081).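 Also: compound given together with 17beta-estradiol as the ER stimulus; nearly all actives have a fitted effect of over 45% in size.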 Also: potency is read from the fitted curve at half-maximal effect.
A further experiment addresses Aromatase (Homo sapiens) (UniProt P11511). In words: qHTS assay to identify aromatase inhibitors (AID 743083). Also: nearly all actives have a fitted effect of over 55% in size. Also: potency is read from the fitted curve at half-maximal effect.
Experiment [9] deals with Estrogen receptor (Homo sapiens) (UniProt P03372). As to the kind of experiment: qHTS assay to identify small molecule agonists of the estrogen receptor alpha (ER-alpha) signaling pathway using the BG1 cell line (AID 743079). Also: nearly all actives have a fitted effect of over 20% in size. Also: potency is read from the fitted curve at half-maximal effect.

Sequence of Aromatase (Homo sapiens) (P11511 whole entry, looked up): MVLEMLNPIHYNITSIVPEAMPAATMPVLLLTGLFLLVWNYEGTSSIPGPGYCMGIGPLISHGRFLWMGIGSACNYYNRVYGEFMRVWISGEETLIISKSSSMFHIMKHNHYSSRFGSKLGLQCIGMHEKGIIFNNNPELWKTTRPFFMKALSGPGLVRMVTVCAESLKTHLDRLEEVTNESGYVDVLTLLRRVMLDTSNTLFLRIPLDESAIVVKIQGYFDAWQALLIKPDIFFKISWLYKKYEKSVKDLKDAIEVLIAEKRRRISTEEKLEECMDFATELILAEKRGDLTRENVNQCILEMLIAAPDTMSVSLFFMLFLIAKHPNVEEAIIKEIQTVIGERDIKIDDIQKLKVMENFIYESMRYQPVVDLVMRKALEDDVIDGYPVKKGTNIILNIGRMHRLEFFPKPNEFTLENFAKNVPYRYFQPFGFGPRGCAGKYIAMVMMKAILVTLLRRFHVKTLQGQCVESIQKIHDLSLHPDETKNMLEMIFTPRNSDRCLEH

Consider `O=C(COc1ccc(Cl)cc1)N1CCN(Cc2ccc3c(c2)OCO3)CC1`, for which the Potency result in experiment [1], in experiment [2], in experiment [3], in experiment [4], in [6] and in [8] was “inactive” throughout. Moreover, the Potency result with Aromatase (Homo sapiens) is “inactive”. Moreover, the Potency entry in experiment [5] was “inactive and 30.9 µM (active)”; in [7], 61.1 µM (active).

For the molecule `CC(C)OC=O`, the Potency entry in experiment [1], in experiment [2], in experiment [3], in experiment [4], in experiment [5] and in experiment [6] was “inactive” each time. The Potency result (in experiment [9]; in [7]; in experiment [8]; with Aromatase (Homo sapiens)) was “inactive” throughout.

As for `C/C=C/C(=O)O`, the Potency entry in [1], in [2], in [3], in [5] and in experiment [8] was “inactive” in each case.

As for `CCCCOCCOCCOCCO`, the Potency entry in experiment [1], in experiment [2], in experiment [3], in experiment [4], in experiment [5] and in [6] was “inactive” in each case. The Potency result (in [9]; in experiment [7]; in experiment [8]; with Aromatase (Homo sapiens)) was “inactive” in each case.

Take `CN1C(C(=O)Nc2ccccn2)=C(O)c2ccccc2S1(=O)=O`: the Potency result in [1], in experiment [2], in experiment [3], in experiment [4], in experiment [5] and in [6] was “inactive” each time. Further, the Potency result (in experiment [9]; in experiment [7]; in experiment [8]; with Aromatase (Homo sapiens)) was “inactive” throughout.

`CC(CCC(=O)O)(c1ccc(O)cc1)c1ccc(O)cc1`: the Potency result in [1], in experiment [2], in [3], in experiment [4], in experiment [5] and in [6] was “inactive” throughout. Also, the Potency entry (in experiment [7]; in [8]; with Aromatase (Homo sapiens)) was “inactive” each time. Moreover, in [9], the Potency was 61.1 µM (active).

On to `CC(C)=CCC/C(C)=C\CO`, for which the Potency entry in experiment [1], in [2], in experiment [5] and in experiment [8] was “inactive” each time. For the same molecule, the Potency in [3] is 24.5 µM (active) and inactive.

As for `CCCCC(CC)COC(=O)c1ccc(N(C)C)cc1` (stereo unspecified), the Potency entry in experiment [1], in experiment [2], in [3], in experiment [4], in experiment [5] and in experiment [6] was “inactive” throughout. Also, the Potency result (in experiment [9]; in experiment [7]; in experiment [8]; in the experiment with Aromatase (Homo sapiens)) was “inactive” throughout.

Take `Cc1cccc(N(C)C(=S)Oc2ccc3ccccc3c2)c1`: the Potency entry in experiment [1], in experiment [2], in experiment [3], in experiment [4], in experiment [5] and in [6] was “inactive” throughout. Further, the Potency entry (in experiment [8]; with Aromatase (Homo sapiens)) was “inactive” each time.

`O=P(O)(O)O`: the Potency result (in experiment [1]; in [2]; in experiment [3]; in experiment [5]; in [8]; in the experiment with Aromatase (Homo sapiens)) was “inactive” throughout.

Consider `COC(C)COC(C)COC(C)CO` (stereo unspecified), for which the Potency result in experiment [1], in [2], in experiment [3], in experiment [4], in [5] and in experiment [6] was “inactive” each time. Besides, the Potency entry (in experiment [9]; in experiment [7]; in experiment [8]; in the experiment with Aromatase (Homo sapiens)) was “inactive” each time.

With `Cc1cccc(C(=O)O)c1`, the Potency result in [1], in [2], in experiment [3], in [4], in experiment [5] and in experiment [6] was “inactive” each time. In addition, the Potency result (in experiment [9]; in [7]; in [8]; with Aromatase (Homo sapiens)) was “inactive” throughout.

Regarding `CC(=O)Oc1ccccc1C(=O)Nc1ncc([N+](=O)[O-])s1`, the Potency in experiment [1] was 29.8 µM (active) and 19.7 µM (active); in experiment [2], 11.9 µM (active) and 7.85 µM (active); in [5] it was 7.56 µM (active); in experiment [9], 0.668 µM (active); in the experiment with Aromatase (Homo sapiens), “inactive and 19.7 µM (active)”. For the same molecule, the Potency entry in experiment [3], in experiment [4] and in experiment [6] was “inactive” in each case.

Take `c1ccc2c(c1)Oc1ccccc1S2`: the Potency entry in [1], in experiment [2], in [3], in [4], in experiment [5] and in [6] was “inactive” throughout. Further, the Potency result (in experiment [7]; in experiment [8]; with Aromatase (Homo sapiens)) was “inactive” throughout. For the same molecule, the Potency entry in experiment [9] is “inactive and 61.1 µM (active)”.

Regarding `Cc1c(C(N)=O)cc([N+](=O)[O-])cc1[N+](=O)[O-]`, the Potency result in [1], in experiment [2], in experiment [3], in [4], in [5] and in [6] was “inactive” in each case. Besides, the Potency entry (in [9]; in experiment [7]; in experiment [8]; with Aromatase (Homo sapiens)) was “inactive” each time.

Turning to `Nc1ncn([C@@H]2O[C@H](CO)[C@@H](O)[C@H]2O)c(=O)n1`, the Potency in experiment [1] was 5.31 µM (active) and 9.69 µM (active); in experiment [2], 7.5 µM (active) and 9.69 µM (active); with Aromatase (Homo sapiens), 13.3 µM (active) and 8.63 µM (active). Further, the Potency entry in [3], in experiment [5], in experiment [6], in experiment [9], in experiment [7] and in experiment [8] was “inactive” in each case.

Turning to `CCCCNS(=O)(=O)c1ccccc1`, the Potency result in experiment [1], in [2], in experiment [3], in experiment [4], in [5] and in experiment [6] was “inactive” throughout. The Potency entry (in experiment [9]; in [7]; in experiment [8]; in the experiment with Aromatase (Homo sapiens)) was “inactive” in each case.

As for `O=C=Nc1ccc(Cc2ccc(N=C=O)cc2)cc1`, the Potency entry in experiment [1], in [2], in experiment [3], in experiment [5] and in [8] was “inactive” throughout.

Consider `Oc1ccc(O)cc1`, for which the Potency is 26.6 µM (active) and 17.1 µM (active) and 34.4 µM (active) in experiment [1]; 21.1 µM (active) and 30.5 µM (active) and 30.6 µM (active) in experiment [2]; “inactive and 60.8 µM (active)” in the experiment with Aromatase (Homo sapiens). For the same molecule, the Potency entry in experiment [3], in [5], in experiment [6], in experiment [9], in experiment [7] and in experiment [8] was “inactive” in each case.

Regarding `COC(=O)C1=C(C)NC(C)=C(C(=O)OCCN(C)Cc2ccccc2)C1c1cccc([N+](=O)[O-])c1` (stereo unspecified), the Potency in experiment [1] was 13.3 µM (active) and 19.2 µM (active); in [2], 9.44 µM (active) and 17.1 µM (active); in [4], 23.9 µM [inconclusive] (active); in experiment [8], 54.2 µM (active); with Aromatase (Homo sapiens), 29.8 µM (active) and 60.8 µM (active). Further, the Potency entry in experiment [3], in [5] and in experiment [6] was “inactive” each time.

For the molecule `c1cc(-c2ccncc2)ccn1`, the Potency result in [1], in experiment [2], in [3], in [4], in [5] and in [6] was “inactive” each time. Further, the Potency entry (in [9]; in experiment [8]; in the experiment with Aromatase (Homo sapiens)) was “inactive” each time.
